A selection: hits, their analogues and other compounds. The true share with any hit is near 21%.
ELG1 repair inh: blocks ELG1-dependent DNA repair in HEK293T cells. HEK293T ELG1-luciferase reporter, luminescence, 16 h; DNA damage induced by 5-fluorouridine. Potency, µM (highest dose often 46.1 µM), most hits filed as inhibitors. AID 504467. 2.3% of 330,000 active; also: nearly all actives have a fitted effect of over 55% in size
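Cells (2,000 per well) received 5-fluorouridine plus test compound or DMSO and were incubated 16 hr at 37 °C, 5% CO2. Luciferase activity was read by luminescence 30 min after ONE-Glo addition; signal suppression marked inhibition of damage-induced ELG1 function.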
Gal4-VP16 FLuc: counter-screen for ROR gamma inhibitors: Gal4-VP16 reporter | 3.5% of 310,000 active | Potency, µM (titrated, usually from 53.6 µM), most hits filed as inhibitors | Drosophila S2 Gal4-VP16 UAS-luciferase, luminescence, 20 h;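 also: Gal4-VP16 expression switched on by copper sulfate through the metallothionein promoter; nearly all actives have a fitted effect of over 50% in size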
RORgamma inh: blocks mouse ROR gamma transcriptional activity; P51450; Drosophila S2 Gal4-RORgamma UAS-luciferase reporter, 20 h; Potency, µM (top dose mostly 53.6 µM), most hits filed as inhibitors; 5.4% of 310,000 active; AID 2551; also: nearly all actives have a fitted effect of over 60% in size
Target sequence (P51450 whole entry, looked up, the tested form may be a part): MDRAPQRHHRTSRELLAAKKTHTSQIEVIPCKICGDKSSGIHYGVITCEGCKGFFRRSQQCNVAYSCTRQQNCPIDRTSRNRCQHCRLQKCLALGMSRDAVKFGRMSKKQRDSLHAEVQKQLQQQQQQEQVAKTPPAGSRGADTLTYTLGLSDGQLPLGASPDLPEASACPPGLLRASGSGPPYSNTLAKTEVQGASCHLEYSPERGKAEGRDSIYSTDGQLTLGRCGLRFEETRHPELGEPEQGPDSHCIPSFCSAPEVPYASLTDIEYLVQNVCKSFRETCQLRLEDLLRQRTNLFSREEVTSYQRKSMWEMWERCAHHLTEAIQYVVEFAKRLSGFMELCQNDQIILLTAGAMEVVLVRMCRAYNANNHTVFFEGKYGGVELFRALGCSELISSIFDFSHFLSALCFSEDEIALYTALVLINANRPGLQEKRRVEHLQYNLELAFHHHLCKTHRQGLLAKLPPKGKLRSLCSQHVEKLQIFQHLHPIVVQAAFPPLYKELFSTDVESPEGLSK
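Read-out: Photinus luciferase luminescence; inhibitors lower reporter signal. Insect Schneider cells with Gal4-ROR gamma fusion under metallothionein promoter, UAS reporter; 700 uM final copper sulfate induction, 20 hr, ambient temperature.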
TDP1 cell noCPT: qHTS for Inhibitors of human tyrosyl-DNA phosphodiesterase 1 (TDP1): qHTS in cells in absence of CPT. DT40 Tdp1-/- hTDP1 cells, no CPT, ATP luminescence, 48 h. Potency, µM (titrated, usually from 46.2 µM), most hits filed as inhibitors. 15% of 420,000 active; also: nearly all actives have a fitted effect of over 55% in size
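Luminescent ATP content (CellTiter-Glo) served as the growth readout. Knockout chicken DT40 cells expressing human TDP1 were exposed to compounds without camptothecin for a minimum 48 hr at 37 °C.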
DT40 TDP1 CPT: growth inhibition of DT40 Tdp1-/-;hTDP1 cells with camptothecin (screen for TDP1 inhibitors); chicken DT40 Tdp1-/-;hTDP1 cells + 20 nM CPT, ATP luminescence, 48 h; Potency, µM (top dose mostly 46.2 µM), actives largely listed as inhibitors; 12% of 420,000 active; also: nearly all actives have a fitted effect of over 55% in size
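Chicken DT40 Tdp1-/- cells complemented with human TDP1, 400 cells/well, exposed to compounds plus 20 nM camptothecin for at least 48 h at 37 C; viability read as ATP content by CellTiter-Glo luminescence.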
IL-1B inflam inh: inflammasome signaling inhibition, IL-1 beta readout; THP-1 LPS/ATP IL-1B secretion, AlphaLISA, 16 h; hits give low values; activity change, % at 57.5 µM; 4.7% of 360,000 active; AID 743279; in the data active = activity change below about -50%; inconclusive = mostly about -30% to -49%
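THP-1 cells pretreated 1 hr with compounds (up to 57.5 uM final), then stimulated with LPS (250 ng/mL final) plus ATP (1.25 mM final); secreted IL-1B measured by AlphaLISA after 16 hr, decreased signal indicating inhibition.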
Hits are given with their value; 0 = inactive; ? = inconclusive; - = no result shown; [ ] = remark or other dose. Unless noted, calls follow the shape of the dose curve; as a rule, active = well fitted curve in the direction sought with a large enough effect; inconclusive = small, poorly fitted or top-dose-only effect, or another doubt; inactive = no such curve, though single readings can be large; an effect the other way counts as inactive or inconclusive.

SMILES	ELG1 repair inh	Gal4-VP16 FLuc	RORgamma inh	TDP1 cell noCPT	DT40 TDP1 CPT	IL-1B inflam inh
CN(C)CCCN=Cc1c(-c2ccccc2)[nH]n(-c2nc3ccccc3s2)c1=O	0	0	0	?	?	0
COc1ccc(NC(=O)Cn2c(=O)n(C(C)C)c(=O)c3oc4ccccc4c32)cc1Cl	-	-	-	16µM	?	-
N#Cc1ccccc1Sc1ccccc1C(=O)OCC(=O)NC12CC3CC(CC(C3)C1)C2	21µM	?	0	?	?	0
Cc1ccc(-n2c(SCC(=O)Nc3cccc(Cl)c3)nc3n[nH]c(C)c3c2=N)cc1	-	-	-	7.3µM	8.2µM	-
CCOC(=O)CNC(=O)c1ccc2[nH]c3ccccc3c2c1	?	0	?	?	?	-63
COc1cc(S(=O)(=O)NCC2(N3CCCCC3)CCCCC2)ccc1NC(C)=O	0	-	-	0	0	0
CCOC(=O)c1c(C)oc2nc(C)nc(NCC3CCN(Cc4ccc(C)cc4)CC3)c12	-	-	-	0	?	-
C[C@H](NS(=O)(=O)c1c(Cl)cccc1Cl)C(=O)NNC(=O)COc1ccccc1F	0	-	-	0	0	0
CC(C)C[C@@H](CC(=O)N[C@@H](CCCN)CC(=O)N[C@@H]1CCNC[C@H]1C(=O)N[C@H](CC(=O)N[C@@H](CCC(=O)O)CC(=O)O)CC(C)C)NC(=O)[C@@H]1CNCC[C@H]1N	-	0	0	-	-	-
CCc1ccc2nc(N3CCN(C(=O)C(C)(C)C)CC3)sc2c1	0	0	0	18µM	?	0
COc1ccccc1OCC(=O)Nc1cccc(C(=O)N2CCOCC2)c1	0	0	0	0	0	0
Cc1cn(S(=O)(=O)c2ccc(F)c(Cl)c2)cn1	-	-	-	0	0	-
O=C(NC(=S)Nc1ccccc1N1CCOCC1)c1sc2ccccc2c1Cl	0	0	?	?	0	0
Cc1ccc2c(/C=C/c3c[nH]c4ccccc34)ccnc2c1C	-	-	-	0	0	-
COc1ccc(NC(=O)c2cc(-c3cc(F)ccc3OC(C)C)n[nH]2)c(C)c1	-	-	-	16µM	?	0
Cc1cccc(-n2ncc3c(N4CCCC4)ncnc32)c1	?	?	?	0	0	0
COc1cccc(/C=C2\SC(=S)N(CCC(=O)NNC(=O)c3ccccc3OC)C2=O)c1	0	0	?	0	0	0
O=C(Nc1cc(-c2nc3ccccc3o2)ccc1Cl)c1ccc(N2CCCCC2)c([N+](=O)[O-])c1	-	-	-	18µM	?	-
Cc1ccc(C)c(N2CN(Cc3ccco3)CNC2=S)c1	0	10µM	6.31µM	0	0	0
CCC1CCCCN1C(=O)CSc1nc(-c2ccc(OC)cc2)cc(C(F)(F)F)n1 (stereo unspecified)	-	-	-	9.2µM	23µM	-
Fc1ccccc1NC(=S)NCCc1cccc(Cl)c1	?	10µM	7.1µM	7.3µM	8.2µM	-88
O=C(Cc1ccccc1Nc1c(Cl)cccc1Cl)OCO/N=[N+](\[O-])N1CCCC1	-	17.8µM	?	-	-	-
COc1ccccc1/C=N/NC(=O)CSc1ccc2ccccc2n1	0	0	0	?	?	0
COc1ccccc1/C=N/NC(=O)c1ccccc1Cl	0	0	0	0	0	-67
O=[N+]([O-])c1c(NCCCO)cc(N2CCCCCC2)c2nonc12	0	?	0	?	0	0
Cc1cccc(C)c1NC(=O)CSc1nc2ccccc2c2nc(CCc3c(C)n[nH]c3C)nn12	-	-	-	0	0	-
O=c1[nH]c(-c2cccnc2)nc2ccccc12	0	0	0	0	0	0
COc1ccc(S(=O)(=O)NCC(c2ccc3c(c2)OCO3)N2CCN(c3ccccc3)CC2)cc1 (stereo unspecified)	0	-	-	23.1µM	?	?
O=C(Cn1cnnn1)N[C@@H]1C(=O)N2C(C(=O)O)=C(CSc3nncs3)CS[C@H]12	-	-	-	0	0	-
O=C(Nc1cccc(O)c1)c1ccc([N+](=O)[O-])cc1Cl	?	0	0	?	15µM	0

Assay outcomes deposited in PubChem BioAssay by National Center for Advancing Translational Sciences (NCATS).
